Data on twelve compounds can be found in PubChem BioAssay (NCATS).

Test [1] in a line: qHTS Assay for Lipid Storage Modulators (AID 1519; calls by dose curve; on activity change, negative = inhibition: on the % scale 0 is the no-effect control and ±100 the full control effect). To be noted: Drosophila S3 cells, BODIPY lipid droplet/cell ratio, laser cytometry, cells loaded with oleic acid. Summed up: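 Cells seeded at 5,000 per well were treated with compounds over a concentration series and loaded with oleic acid (400 uM, as added). Lipid droplet fluorescence (488 nm excitation, 500-530 nm channel) was read by laser-scanning cytometry and normalized to 20 uM Triacsin C.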
Background: Quantitative high-throughput screening tests each substance at several concentrations.

Test [2] is described as follows: Validation of Assay for Modulators of Lamin A Splicing (AID 1459; active means well fitted curve in the direction sought with a large enough effect in the signal ratio; the % refers to the signal ratio;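 further: cells exposed to compound for two days before reading; 0% is about no effect; ratio rise marks activators and ratio drop marks inhibitors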). To be noted: Lamin A splicing dual RFP/GFP fluorescence reporter; series mostly up to 9.22 µM. Summed up: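 Dual-reporter HeLa S3 line (lamin A-EGFP minigene, DsRed2) treated with compounds 48 hrs, 0.5% DMSO final. Endpoint: EGFP/DsRed2 total intensity ratio from laser-scanning microplate cytometry.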

Test [3] addresses DNA repair nuclease/redox regulator APEX1 (Homo sapiens) (UniProt P27695). The test can be described thus: qHTS Validation Assay for Inhibitors of the Human Apurinic/apyrimidinic Endonuclease 1 (APE1) (AID 1705;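 further: TAMRA fluorescence gain over two minutes as APE1 cuts a quenched THF abasic duplex; on the % scale 0 is the no-effect control and ±100 the full control effect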). To be noted: purified APE1 endonuclease activity, fluorescence, titration; series mostly up to 57.1 µM. Summed up: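 Substrate: 50 nM final fluorophore/quencher THF-abasic duplex. Enzyme preincubated with compounds 15 min, RT. Progress derived from fluorescence difference, third minus first kinetic read.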

Test [4] can be described thus: Counterscreen for APE1 Inhibitors: Fluorescent Dye Displacement Validation Assay (AID 1707).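 Further: plate controls were ThO with dsDNA and no compound for no effect and ThO without dsDNA for full effect.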 To be noted: fluorescent dye displacement from DNA; series mostly up to 57.1 µM. In outline:
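Counterscreen flags promiscuous DNA binders: compounds displacing ThO from duplex DNA (abasic THF site, 50 nM) reduce 540 nm emission (480 nm excitation). ThO 250 nM final; Tris-HCl pH 7.5 with NaCl, MgCl2 and Tween-20.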
On the technique in general: Counterscreens check selectivity or assay interference.

The target of test [5] is Endonuclease 4 (Escherichia coli (strain K12)) (UniProt P0A6C1). The test can be described thus: Counterscreen for APE1 Inhibitors: qHTS Validation Assay for Inhibitors of Endonuclease IV (AID 1708). Further: on the % scale 0 is the no-effect control and ±100 the full control effect. To be noted: E. coli endonuclease IV, DNA cleavage fluorescence; series mostly up to 57.1 µM. Summed up: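 Measured as reaction progress, the fluorescence gain between first and third kinetic reads after adding 50 nM TAMRA/BHQ-2 THF duplex to 2 nM enzyme preincubated 15 min with compound; 2 mM MgCl2, pH 7.5.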

Test [6] can be described thus: qHTS for differential inhibitors of proliferation of Plasmodium falciparum line 7G8 (AID 1815).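 Further: parasite growth measured after three days of incubation; plate controls were vehicle wells for no effect and reference inhibitor wells for full effect.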 To be noted: Plasmodium falciparum 7G8 proliferation inhibition; series mostly up to 28.7 µM.
Test [7] in a line: qHTS for differential inhibitors of proliferation of Plasmodium falciparum line GB4 (AID 1816).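 Further: parasite growth measured after 72 h incubation; 0% = vehicle DMSO and -100% = reference inhibitor.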 To be noted: Potency: Plasmodium falciparum GB4 proliferation inhibition; series mostly up to 28.7 µM.
Test [8] can be described thus: qHTS for differential inhibitors of proliferation of Plasmodium falciparum line 3D7 (AID 1876).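 Further: parasite growth measured after three days of culture; 0% = vehicle wells and -100% = reference inhibitor wells.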 To be noted: P. falciparum 3D7 proliferation inhibition; series mostly up to 28.7 µM.
A short description of test [9]: qHTS for differential inhibitors of proliferation of Plasmodium falciparum line D10 (AID 1877).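 Further: parasites grown with compound for 72 h before DNA staining; plate controls were vehicle wells for no effect and reference inhibitor wells for full effect.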 To be noted: series mostly up to 28.7 µM.
Test [10] is described as follows: qHTS for differential inhibitors of proliferation of Plasmodium falciparum line Dd2 (AID 1882).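 Further: compound exposure of 72 h on infected erythrocytes; plate controls were DMSO vehicle for no effect and 0.29 µM artemisinin for full effect; nearly all actives have a fitted effect of over 65% in size.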 To be noted: Potency: Plasmodium falciparum Dd2 proliferation inhibition; series mostly up to 28.7 µM. Summed up: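 RBC culture, 0.3% parasitemia / 2.5% Hct final; cpd added by pin tool in DMSO; 72 h, 37 C, 5% CO2; lysis buffer + SYBR Green I, o/n RT dark; FI 485/535; norm. to artemisinin 0.29 uM and DMSO.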

A short description of test [11]: qHTS for differential inhibitors of proliferation of Plasmodium falciparum line W2 (AID 1883).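 Further: parasites grown with compound for 72 h before lysis and staining; 0% = vehicle wells and -100% = control inhibitor wells.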 To be noted: Potency: Plasmodium falciparum W2 proliferation inhibition; series mostly up to 28.7 µM.
A short description of test [12]: qHTS for differential inhibitors of proliferation of Plasmodium falciparum line HB3 (AID 1886).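 Further: parasites grown with compound for 72 h before SYBR Green readout; plate controls were vehicle for no effect and reference inhibitor for full effect.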 To be noted: Potency: Plasmodium falciparum HB3 proliferation inhibition; series mostly up to 28.7 µM.
Test [13] can be described thus: qHTS Assay for Modulators of Human Peripheral Myelin Protein 22 (PMP22) Expression/Activity (AID 1967; active means well fitted curve in the direction sought with a large enough effect in the signal ratio; the % refers to the signal ratio;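 further: 0% = untreated cells and 100% end not stated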). To be noted: Cell-based PMP22 reporter, dual-color luciferase ratio, 0% = compound-free control cells, mouse Pmp22 promoter in mouse Schwann cells; series mostly up to 115 µM. Summed up: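 Engineered MSC80 cells, Pmp22-promoter green and EF-alpha red luciferase reporters; 24h compound treatment at 37 °C. Concentration-response fits on green, red and ratio signals, each overlap-corrected, with %Activity normalized to untreated wells.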

Test [14] deals with Ferritin light chain (Equus caballus) (UniProt P02791). In words: qHTS Validation Assay for Identification of Novel General Anesthetics (AID 2323). Further: on the % scale 0 is the no-effect control and ±100 the full control effect. To be noted: horse apoferritin, anesthetic-site fluorescent probe displacement; series mostly up to 76.9 µM. In outline: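 Normalized fluorescence response, scaled between free 1-AMA and 1-AMA/apoferritin complex, fitted to a four-parameter Hill equation for concentration-effect values. Binding mix: 10 uM horse-spleen apoferritin, 50% saturated 1-AMA in PBS; read 380/535 nm after 10 min.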
Sequence of Ferritin light chain (Equus caballus) (P02791 2-175 limits assumed): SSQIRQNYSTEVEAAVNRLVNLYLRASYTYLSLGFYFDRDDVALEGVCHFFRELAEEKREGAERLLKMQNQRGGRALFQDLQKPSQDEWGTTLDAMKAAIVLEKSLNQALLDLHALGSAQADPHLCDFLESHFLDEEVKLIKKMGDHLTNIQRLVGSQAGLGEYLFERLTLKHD

The target of test [15] is ATP-dependent DNA helicase Q1 (Homo sapiens) (UniProt P46063). In words: qHTS Validation Assay for Inhibitors of RecQ-Like Dna Helicase 1 (RECQ1) (AID 2353).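 Further: plate controls were DMSO vehicle for no effect and enzyme-free control for full effect.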 To be noted: recombinant RECQ1 helicase DNA unwinding assay; series mostly up to 25.6 µM. In outline:
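RECQ1T1 50 nM; forked duplex (20 bp + 30-nt ss tails) 200 nM, ATP 2 mM final; pH 8.0, 2 mM MgCl2, 2.5 ug/ml poly(dI-dC); 15 min compound preincubation; discontinuous kinetic read over 2 h at RT.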

Where [16] appears, read: measured here: cell count channel max response.
Setting [17] is: measured here: lipid channel max response.

Records with an inconclusive call do not appear. The source made the active and inactive calls. Unless noted, the call rests on the fitted dose curve; in most records, active means well fitted curve in the direction sought with a large enough effect; inconclusive means small, poorly fitted or top-dose-only effect, or another doubt; inactive means no such curve, though single readings can be large; an effect the other way counts as inactive or inconclusive.

Sequence of DNA repair nuclease/redox regulator APEX1 (Homo sapiens) (P27695 whole entry, looked up): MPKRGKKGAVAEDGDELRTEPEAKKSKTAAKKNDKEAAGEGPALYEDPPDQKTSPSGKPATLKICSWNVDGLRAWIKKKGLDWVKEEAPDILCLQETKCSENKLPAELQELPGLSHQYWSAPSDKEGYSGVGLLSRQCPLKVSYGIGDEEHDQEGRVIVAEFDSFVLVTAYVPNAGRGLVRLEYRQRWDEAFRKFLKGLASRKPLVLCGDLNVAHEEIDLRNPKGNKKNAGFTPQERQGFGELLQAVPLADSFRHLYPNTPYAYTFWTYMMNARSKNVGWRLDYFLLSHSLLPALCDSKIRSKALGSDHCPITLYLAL
Sequence of ATP-dependent DNA helicase Q1 (Homo sapiens) (P46063 whole entry, looked up): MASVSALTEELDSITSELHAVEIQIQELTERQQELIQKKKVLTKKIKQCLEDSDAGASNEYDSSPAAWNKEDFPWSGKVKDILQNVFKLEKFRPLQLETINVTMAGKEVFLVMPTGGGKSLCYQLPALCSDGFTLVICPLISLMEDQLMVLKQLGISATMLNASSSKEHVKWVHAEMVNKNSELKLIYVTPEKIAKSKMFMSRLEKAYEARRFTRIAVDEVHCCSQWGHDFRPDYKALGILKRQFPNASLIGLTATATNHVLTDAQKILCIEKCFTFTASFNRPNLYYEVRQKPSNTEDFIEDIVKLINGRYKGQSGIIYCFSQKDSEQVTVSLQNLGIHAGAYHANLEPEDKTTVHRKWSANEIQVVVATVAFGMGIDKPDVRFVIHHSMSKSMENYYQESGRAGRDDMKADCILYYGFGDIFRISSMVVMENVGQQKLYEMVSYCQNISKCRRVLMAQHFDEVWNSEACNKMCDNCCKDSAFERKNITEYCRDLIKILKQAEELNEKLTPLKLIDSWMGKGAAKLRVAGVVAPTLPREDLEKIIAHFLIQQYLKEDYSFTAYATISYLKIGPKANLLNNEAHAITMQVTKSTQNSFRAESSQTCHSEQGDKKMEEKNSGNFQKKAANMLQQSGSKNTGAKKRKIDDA

Turning to `Cc1ncc(C[n+]2csc(CCO)c2C)c(N)n1`, in [1] (at 25.7 µM (top of the series)), the activity change, negative = inhibition is -1.32% (inactive). Also, the max response in [1] (setting [16]) stood at 9.62%; in test [1] (setting [17]), 7.5%.

For `O=C(NCCNCC(O)COc1ccc(O)cc1)N1CCOCC1` (stereo not given), the outcome in test [2], in test [3], in test [4], in [5], in [8] and in test [9] was inactive. For the same compound, the outcome in test [13], in test [14] and in [15] was inactive. Also, the activity change, negative = inhibition in test [1] (at 57.5 µM (top of the series)) is -2.06% (inactive). The results for the max response in test [1] (setting [16]) and in test [1] (setting [17]) were -28.3% and -30.3%, respectively. For the same compound, the Potency result in test [6], in test [7], in test [10], in test [11] and in test [12] was “inactive” each time.

On to `CC1(C)S[C@@H]2[C@H](NC(=O)C3(N)CCCCC3)C(=O)N2[C@H]1C(=O)O`, for which the activity change, negative = inhibition in [1] (at 25.7 µM (top of the series)) is -0.399% (inactive). For the same compound, the max response came to 10.5% in test [1] (setting [16]) and 9.76% in [1] (setting [17]).

As to `CN1CCc2c(c3ccccc3n2Cc2ccccc2)C1`, in test [1] (at 25.7 µM (top of the series)), the activity change, negative = inhibition is -1.45% (inactive). Further, the max response in test [1] (setting [16]) was determined as 1.19%; in test [1] (setting [17]), 1.48%.

Regarding `O=C(O)Cc1cc(I)c(Oc2ccc(O)c(I)c2)c(I)c1`, the activity change, negative = inhibition in test [1] (at 25.7 µM (top of the series)) is -0.457% (inactive). Besides, the max response in test [1] (setting [16]) was found to be 2.07%; in [1] (setting [17]), 0.793%.

As to `CC1CCCC(C)N1NC(=O)c1ccc(Cl)c(S(N)(=O)=O)c1` (stereo not given), the activity change, negative = inhibition in test [1] (at 57.5 µM (top of the series)) is 2.67% (inactive). The max response in [1] (setting [16]) is 17.3%; in test [1] (setting [17]), 23.6%.

Consider `CC[C@H]1OC(=O)[C@H](C)[C@@H](O[C@H]2C[C@@](C)(OC)[C@@H](O)[C@H](C)O2)C(C)[C@@H](O[C@@H]2O[C@H](C)C[C@H](N(C)C)[C@@H]2O)[C@](C)(OC)C[C@@H](C)C(=O)[C@H](C)[C@@H](O)[C@]1(C)O` (stereo not given in full), for which the activity change, negative = inhibition in [1] (at 57.5 µM (top of the series)) is 7.44% (inactive). The max response in test [1] (setting [16]) came out at 9.53%; in [1] (setting [17]) it was 18.8%.

As to `CNC(=O)c1c(I)c(C(=O)NCC(=O)Nc2c(I)c(C(=O)O)c(I)c(C(=O)NCCO)c2I)c(I)c(N(C)C(C)=O)c1I`, the activity change, negative = inhibition in test [1] (at 25.7 µM (top of the series)) was -2.02% (inactive). For the same compound, the max response is -4.35% in test [1] (setting [16]) and -10.2% in test [1] (setting [17]).

Consider `O=C1c2ccccc2C(=O)c2c1ccc(O)c2O`, for which the activity change, negative = inhibition in test [1] (at 57.5 µM (top of the series)) was 15% (inactive). Besides, the max response in test [1] (setting [16]) was 2.35%; in [1] (setting [17]) it was 20.3%.

As to `CC(=O)Oc1cccc2c1C(=O)c1c(OC(C)=O)cc(C(=O)O)cc1C2=O`, the activity change, negative = inhibition in test [1] (at 57.5 µM (top of the series)) is 13.8% (inactive). Moreover, the max response in test [1] (setting [16]) was found to be 25.9%; in test [1] (setting [17]), 41.9%.

Consider `O=C(O)CCC(=O)c1ccc(-c2ccccc2)cc1`, for which, in test [1] (at 25.7 µM (top of the series)), the activity change, negative = inhibition is 2.12% (inactive). The max response in [1] (setting [16]) is -6.39%; in test [1] (setting [17]), -2.43%.

As to `O=C(CCCCCCCCCCCCC1CCCC1)Nc1ccc(S(=O)(=O)c2ccc(NC(=O)CCCCCCCCCCCCC3CCCC3)cc2)cc1`, in [1] (at 57.5 µM (top of the series)), the activity change, negative = inhibition is 10% (inactive). In addition, the max response in test [1] (setting [16]) came to 14.8%; in [1] (setting [17]), 25.4%.
